Rows were chosen to be rich in hits. Some 1.9% of all compounds tested hit in one or more screens of this group.
Abeta rescue: A-beta toxicity reversal in yeast. actives 0.063% (n = 410,000). AID 1347071. Potency, µM (titrated, usually from 46.1 µM), hits mostly activators. yeast expressing A-beta42, growth rescue, OD600, 48 h; response scale: 0% DMSO, 100% iron-clioquinol control; note: potency is the fitted concentration of half-maximal effect; nearly all actives have a fitted effect of over 55% in size
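Yeast A-beta toxicity model in growth medium with pinned compounds, 48 h at 30 C; growth read as absorbance at 600 nm. Normalized to FeCl3/clioquinol equimolar mix (positive) and DMSO (negative).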
TDP-43 yeast inh: TDP-43 toxicity inhibition in yeast. TDP-43 expressing yeast growth rescue, BacTiter-Glo, 24 h. Potency, µM (top dose mostly 46.1 µM), without a hit: top-dose growth rescue (activation), actives largely listed as activators. actives 1.8% (n = 410,000); note: potency is the fitted concentration of half-maximal effect; % of control where 0% means no effect; nearly all actives have a fitted effect of over 50% in size
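Readout is BacTiter-Glo luminescence of cell growth, so inhibitors register as activators. TDP-43-expressing yeast at OD600=0.02 in galactose medium, after raffinose pregrowth to mid-log, were incubated with compound for 24 hr at 30 deg C.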
aSyn rescue: alpha-synuclein toxicity inhibition in yeast; Yeast expressing alpha-synuclein, growth rescue, BacTiter-Glo, 24 h; AID 652106; Potency, µM (doses to about 46.1 µM), for inactives: at the highest dose growth rescue (activation), usual class: activators; actives 0.14% (n = 370,000); note: potency is the fitted concentration of half-maximal effect; % of control where 0% means no effect; nearly all actives have a fitted effect of over 65% in size
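Readout is rescue of growth in alpha-synuclein-expressing yeast, so inhibitors of toxicity appear as activators. Growth after 24 hr at 30 deg C in galactose medium is quantified by luminescence.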
FUS suppressor: FUS proteinopathy suppression in yeast | S. cerevisiae FUS-expressing, growth rescue, OD600, 24 h | Potency, µM (series often up to 76.6 µM), most hits filed as activators | actives 0.24% (n = 390,000);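 note: potency is the fitted concentration of half-maximal effect; plate controls were DMSO vehicle for no effect and reference control for full effect; nearly all actives have a fitted effect of over 55% in size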
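S. cerevisiae expressing FUS from galactose induction served as the toxicity model. Growth after 24hr at 30C, read as absorbance at 600 nm, indicates suppression of toxicity; compounds dosed at several concentrations.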
PTHR1 agonist: agonists of human PTHR1 parathyroid hormone receptor | HEK293 GP2 PTHR1 cells, GloSensor cAMP luminescence, 1 h | AID 743266 | Q03431 | Potency, µM (series often up to 115 µM), for inactives: at the highest dose activation, most hits filed as activators | actives 0.075% (n = 410,000); note: potency is the fitted concentration of half-maximal effect; nearly all actives have a fitted effect of over 55% in size
Target sequence (Q03431 whole entry, looked up): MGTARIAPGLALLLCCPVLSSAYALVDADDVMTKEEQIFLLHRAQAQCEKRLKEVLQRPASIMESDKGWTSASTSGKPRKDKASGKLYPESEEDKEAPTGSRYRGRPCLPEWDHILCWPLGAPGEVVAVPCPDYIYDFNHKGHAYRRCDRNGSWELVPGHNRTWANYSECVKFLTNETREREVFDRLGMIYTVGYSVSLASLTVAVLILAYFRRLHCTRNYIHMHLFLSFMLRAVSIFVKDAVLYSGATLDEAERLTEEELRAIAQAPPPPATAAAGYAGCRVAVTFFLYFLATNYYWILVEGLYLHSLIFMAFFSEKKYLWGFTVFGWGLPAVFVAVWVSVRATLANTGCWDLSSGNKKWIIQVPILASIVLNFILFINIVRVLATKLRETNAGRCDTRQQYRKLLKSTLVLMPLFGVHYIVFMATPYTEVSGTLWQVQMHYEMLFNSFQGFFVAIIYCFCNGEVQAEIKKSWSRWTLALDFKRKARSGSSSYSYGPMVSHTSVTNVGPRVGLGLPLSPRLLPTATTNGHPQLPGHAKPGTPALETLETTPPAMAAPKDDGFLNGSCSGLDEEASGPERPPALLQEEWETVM
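HEK-293-derived GP2 cells expressing PTHR1 and a GloSensor cAMP reporter, 3,000/well, plated overnight, given luciferin plus IBMX (each 0.5 mM as added) for 1 h at 37 °C, then compound for 1 h at 37 °C. Luminescence was read after 15 min at room temperature.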
LDHA inh: LDHA (human) enzyme inhibition | actives 0.15% (n = 480,000) | purified LDHA, NADH/diaphorase-resazurin fluorescence; hits give low values | AID 1347041 | activity change, % (values are at about 110 or 230 µM); in the data active = activity change below about -30%; inconclusive = mostly about -25% to -30%;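 note: plate controls were DMSO wells for no effect and wells without enzyme for full effect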
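Enzyme activity of human lactate dehydrogenase 5 (2 nM; 0.06 mM NADH, 0.2 mM pyruvate, 5 min, RT) is measured via a resazurin/diaphorase fluorescence readout of residual NADH.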
* = called active by the depositor; i = inactive; ? = inconclusive; · = no result shown; [ ] = another dose, or the depositor's remark. Unless noted, calls come from the whole dose curve; as a rule, active = well fitted curve in the direction sought with a large enough effect; inconclusive = small, poorly fitted or top-dose-only effect, or another doubt; inactive = no such curve, though single readings can be large; an effect the other way counts as inactive or inconclusive.

SMILES | Abeta rescue | TDP-43 yeast inh | aSyn rescue | FUS suppressor | PTHR1 agonist | LDHA inh
CC1=C(C(=O)Nc2ccc(C)cc2Cl)C2(CCCCC2)OC1=O | i | 11µM* | · | i | -67% | -9
COc1ccc(C2=NN(C(=O)C(C)(C)C)C(c3ccc4nccnc4c3)C2)cc1 (stereo not given) | · | · | · | · | · | 1
COc1ccc(Cl)cc1NC(=O)CN(C)C(=O)CSc1ccc2c(c1)OCCO2 | i | 20µM* | 23% | i | -30% | -2
Cc1ccc(Cc2nc3ccccc3nc2SCC(=O)N2CCNC2=O)cc1 | · | · | · | · | · | 1
CN1N=C(N)c2cn(C3OC(COP(=O)(O)O)C(O)C3O)c3ncnc1c23 (stereo not given) | i | 0% | 0% | · | i | -32*
COC(=O)[C@@]12CCCN1[C@H](c1ccc(-c3ccc(Cl)c(Cl)c3)c(OC)c1)[C@H]1C(=O)N(C)C(=O)[C@H]12 | i | ? | -7% | 35µM* | -16% | 2
COC(=O)[C@]12C[C@H](CC(=O)NCCc3ccccc3OC)C(=O)N(Cc3cccc4ccccc34)C1=C[C@H](COCc1ccccc1)O[C@@H]2C | · | · | · | 16µM* | · | ·
O=C(COc1ccccc1Cl)Nc1nc2c(s1)CCCC2 | i | 11µM* | · | i | i | -12
Cc1cc(OCCSc2nnc(-c3cccs3)n2C)ccc1Cl | i | ? | -1% | i | ? | 1
O=C(Nc1ccccn1)c1ccc(Br)s1 | i | 6.3µM* | -7% | i | -29% | -10
CCC(CC)C(=O)Nc1ccccc1SCc1cc(=O)n2ccsc2n1 | · | · | · | · | · | -2
CN1/C(=C\C(=S)NC(=O)c2ccccc2Cl)C(C)(C)c2ccccc21 | ? | 12% | -1% | i | -25% | -3
CC(=O)/C(=N/Nc1ccccc1)N1CCOCC1 | i | -9% | -3% | i | -12%[57.5 µM] | 2
CCCOc1ccccc1N/C(N)=N/c1nc(C)cc(C)n1 | i | -23% | -8% | i | -4% | -2
CCc1ccccc1NC(=O)CSc1nnc(COc2ccccc2Cl)o1 | i | 16µM* | · | i | -24% | -4
COc1cc(-c2cc3nc(NC4CCCCC4)ccn3n2)cc(OC)c1OC | i | 35µM* | 1% | i | -9% | -1
Cc1csc2nc(COc3ccc(F)cc3F)cc(=O)n12 | · | · | · | · | · | 0
COC(=O)[C@]12C[C@H](CC(=O)NCC3CCCCC3)C(=O)N(CCc3ccc(OC)c(OC)c3)C1=C[C@H](COCc1ccccc1)O[C@@H]2C | · | · | · | 10µM* | · | ·
COc1cc(Cl)c(NS(=O)(=O)c2cc(-c3n[nH]c(=O)c4c3CCCC4)ccc2C)c(OC)c1 | · | · | · | · | · | 0
CC(=O)NC(C)(c1ccccc1)c1nc(-c2ccc(F)c(Cl)c2)cs1 (stereo not given) | i | 11µM* | 6% | i | -14% | -4
Cc1onc(-c2ccccc2)c1C(=O)N/N=C/C(Br)=C/c1ccccc1 | i | 18µM* | ? | · | -28% | -16
Cc1nccn1CC(O)COc1ccccc1 (stereo not given) | i | -2% | 1% | i | i | -2
C=CCn1c(N)c(C(=O)Nc2ccc(C)c(C)c2)c2nc3ccccc3nc21 | i | 17% | 7% | i | i | -7
Cc1ccc(Cc2c(-c3ccc(Br)cc3)nc3ccc(Cl)cn23)cc1 | i | 26% | 0% | i | -4% | -3
CCOC(=O)c1oc2c(c1C)/C(=N\O)CCC2 | · | · | · | · | · | -1
SMILES | Abeta rescue | TDP-43 yeast inh | aSyn rescue | FUS suppressor | PTHR1 agonist | LDHA inh
Nc1cc2c(cc1Cl)-c1ccccc1C2 | i | 13µM* | 16% | · | -31% | 1
S=c1[nH]nc(-c2ccc(Cl)cc2)n1/N=C/C=C/c1ccco1 | 5µM* | -21%[1.82 µM] | 15% | ? | i | 1
CCCSc1ncc(Cl)c(C(=O)N2CCN(c3cccc(Cl)c3)CC2)n1 | i | ? | · | i | -12% | 0
O=C(Nc1ccc(I)cc1C(F)(F)F)c1ccc(-c2ccccc2)cc1 | · | · | · | · | · | -5
N#Cc1c(N)n[nH]c1CCCCCNc1ncnc2c1cnn2-c1ccccc1 | · | · | · | · | · | 0
CC(C)CN(CC(C)C)c1nc(-c2ccc(Cl)cc2)nc2ccccc12 | i | 35µM* | -2% | i | i | -5
CC(C)C(=O)Nc1sc2c(c1C#N)CCCCC2 | i | 13µM* | 8% | i | -7% | -3
COc1ccc(N2CCN(C(=O)c3cc4ccc5cccnc5c4[nH]3)CC2)cc1 | i | ? | · | i | -14% | -1
CCCn1c(N2CCN(Cc3ccc(Br)cc3)CC2)nc2c1c(=O)[nH]c(=O)n2C | · | · | · | · | · | 4
CC(=O)Oc1ccc2c(C)cc(=O)oc2c1C(=O)c1ccccc1 | i | ? | 3% | i | -5% | -35*
COc1ccc(C2CC2/C(C)=N/OC(=O)C2CC2)cc1 (stereo not given) | i | 14µM* | -20% | i | -9% | -5
CC(=O)N1CCN(S(=O)(=O)c2cccc(C(=O)OCc3csc(-c4ccccc4)n3)c2)CC1 | · | · | · | · | · | -5
Cc1cc(C(C)(C)C)cc(C)c1CSC1=NCC(C)(C)CN1 | · | · | · | · | · | 5
NC(=O)/C=C/C(=O)Nc1ccc(Cl)cc1 | i | 20µM* | 15% | i | i | -9
CC1CC(C)C[N+](=C2C=C(N3CCCC3)CC(C)(C)C2)C1 (stereo not given) | i | 23% | -3% | i | -8% | -99*
CC(C)OC(=O)CSc1nc(N)c(C#N)c(-c2cccs2)c1C#N | i | 10% | -1% | i | -28%[57.5 µM] | 6
O=[N+]([O-])c1nn(-c2ccc(Cl)cc2)n(O)c1=NCc1ccccc1Cl | i | ? | 25% | i | -11% | -2
COc1cccc(OC)c1C(=O)OCC(=O)Nc1ccc(OC(F)(F)F)cc1 | i | 14µM* | -4% | i | -17% | 1
COCc1ccccc1C1=CC(=O)C[C@H](c2ccc(F)cc2)C1 | i | ? | 6% | i | -24% | -2
CCOCCSc1nc2c(c(=O)[nH]c(=O)n2C)n1CCC(C)C | · | · | · | · | · | 2
Cn1nc(-c2ccc(OCC(=O)N3CCOCC3)cc2)c2ccccc2c1=O | · | · | · | · | · | -31*
O=C(c1cccs1)N1CCN(c2ccccc2)CC1 | i | ? | 3% | i | i | -1
COP(=O)(OC)c1nc(-c2cccc([N+](=O)[O-])c2)oc1NCc1ccc(F)cc1 | · | · | · | · | · | 8

Screening results: PubChem BioAssay, National Center for Advancing Translational Sciences (NCATS)
